Experimental findings from PubChem BioAssay (NCI) are described below.

The panel holds about 83,000 compounds, 20% with a hit somewhere; the sample as a whole holds those more often.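 Method: cells in 96-well plates; compound added at one concentration; 48 h incubation; percent growth measured; values under 10 scored active.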 Calls of active or inactive are those of the source.

The test system of the experiment is SF-295 CNS. As to the kind of experiment: NCI-60 one-dose screen, 48 h (100 = growth as untreated, 0 = no growth, -100 = all killed). The following applies: 10 µM unless noted.
As to `C(=C1c2ccccc2-c2ccccc21)c1ccncc1`, the growth is 35.6% (inactive). To `O=Nc1c2cccnc2n2nnc3ccc(Cl)cc3c12` belongs 90.3% (inactive). Then `COc1ccc(/C=C2/SC(=Nc3c(C)nn(-c4ccccc4)c3N)NC2=O)cc1`, with 8.06% (active); and `Cc1ccc(-c2c3c(N)c4c(nc3nc3c2c(C)nn3-c2ccccc2)CCC4)cc1`, with 98.5% (inactive). Then `Cc1cc(-c2ccccc2)cc(C)n1`, with 101% (inactive); and `CCSCC1CC(O)(c2ccccc2)C(c2ccccc2)C(c2ccc(Cl)cc2)O1` (stereo not given), with -54.1% (active); and `COc1ccc(/C=C/C(=O)c2cccc(NS(C)(=O)=O)c2)cc1`, with 92.1% (inactive).

Turning to `Cc1[nH]cnc1/C=C1\SC(N2CCCCC2)=NC1=O`, the growth was 130% (inactive). For the compound `C[N+]1(C)C2CC[C@@H]1CC(OC(=O)C(O)c1ccccc1)C2` (stereo not given in full), the growth was 104% (inactive). Then `CN(C)CCCN=c1cc2c(=O)n(CCCN(C)C)c(=O)c3c(NCCCN(C)C)cc4c(O)n(CCCN(C)C)c(=O)c1c4c3-2`, with -34.8% (active); and `C[C@]12CC[C@H](O)CC1=CC[C@@H]1[C@@H]2CC[C@]2(C)C(c3cccnc3)=CC[C@@H]12`, with 42% (inactive); and `CCOC(=O)Nc1ccc2c3c(cccc13)-c1ccccc1-2`, with 27.2% (inactive). `CSc1nc2nc3c(nc2c(=O)n1C)C(=O)c1ccccc1C3=O`: the growth is -93.4% (active). Then `O=C1/C(=C\c2coc3ccccc3c2=O)c2ccccc2N1c1c(Cl)cccc1Cl`, with -12% (active); and `O=C(Oc1cccc2ccccc12)c1ccccc1C(=O)c1ccccc1`, with 98.5% (inactive).
